Several values for one entry are separate records, joined by “and”; a condition that tells them apart may be missing. Equal entries are not always repeated.
What follows are compounds tested against C-X-C chemokine receptor type 6 (Homo sapiens) (UniProt O00574) (assay: apelin receptor (APJ) antagonists, SAR follow-up, counter-screen for CXCR6 antagonist project, cell-based, beta-arrestin, DiscoveRx, panel, CHO-K1 (AID 651598)). Settings: CHO-K1 PathHunter beta-arrestin luminescence, antagonist mode; run 6, at 80 µM (top of the series).
C-X-C chemokine receptor type 6 (Homo sapiens), sequence (O00574 whole entry, looked up): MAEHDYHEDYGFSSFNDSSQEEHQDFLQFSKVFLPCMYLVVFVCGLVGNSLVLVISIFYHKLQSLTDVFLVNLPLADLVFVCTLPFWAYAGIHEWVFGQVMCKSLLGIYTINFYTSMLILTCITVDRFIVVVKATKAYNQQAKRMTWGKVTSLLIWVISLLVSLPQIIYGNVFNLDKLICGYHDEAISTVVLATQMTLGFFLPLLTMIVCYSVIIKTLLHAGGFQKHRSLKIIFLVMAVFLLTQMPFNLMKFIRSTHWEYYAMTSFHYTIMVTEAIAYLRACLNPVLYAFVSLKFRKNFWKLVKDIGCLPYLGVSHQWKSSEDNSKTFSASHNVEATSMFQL

SMILES | inhibition
COc1cc(C(=O)NC2CC3CCCC(C2)N3CC(=O)Nc2ccccc2)cc(OC)c1OC (stereo not drawn) | 85.3% and 54.2% and 27.6%
COc1cc(C(=O)NC2CC3CCC(C2)N3CC(=O)Nc2ccccc2)cc(OC)c1OC (stereo not drawn) | 57.4% and -0.766%
COc1cc(C(=O)NC2CCN(CC(=O)Nc3ccccc3)CC2)cc(OC)c1OC | 20.7%
